Screens deposited in PubChem by National Center for Advancing Translational Sciences (NCATS).
ALDH1A1 inh – blocks purified human ALDH1A1 activity; P00352; Purified ALDH1A1, NADH fluorescence, propionaldehyde substrate; Potency, µM (top dose mostly 75.3 µM), for the others: at the highest dose activity, negative = inhibition, hits mostly inhibitors; 220,000 compounds, 7.3% hits; AID 1030; active = well fitted inhibition curve with a large enough effect, not every such curve was filed as active; inconclusive = small, poorly fitted or top-dose-only effect, or another doubt; inactive = no such curve, though single readings can be large or run the other way;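 also: potency is read from the fitted curve at half-maximal effect; plate controls were no enzyme wells and a reference inhibitor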
IMPase inh – IMPase inhibition in cells | P97697 | CHO-M1 cells, IP1 accumulation, HTRF TR-FRET ratio | inhibition (IP1 accumulation), % at 46.1 µM | 120,000 tested, under 10 active; active = well fitted curve in the direction sought with a large enough effect in the signal ratio, not every such curve was filed as active; inconclusive = small, poorly fitted or top-dose-only effect, or a change in a side signal; inactive = no such curve, though single readings can be large or run the other way; the % refers to the signal ratio;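 also: cells stimulated with carbachol in lithium chloride buffer; plate controls were DMSO basal wells for no effect and reference inhibitor wells for full effect; higher means more IMPase inhibition seen as more IP1 and lower FRET ratio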
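Measured: the HTRF emission ratio (665/620 nm) plus the 620 nm donor channel, each fitted to the Hill equation to give AC50. Cells were CHO-M1 given compounds up to 46 uM and a 30 min carbachol stimulation at 37C.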
12-hLO inh – blocks human 12-lipoxygenase activity. P18054. AID 1452. Potency, µM (highest dose often 57.1 µM), for the others: at the highest dose activity change, negative = inhibition, usual class: inhibitors. purified 12-hLO, xylenol orange hydroperoxide absorbance. 150,000 compounds, 0.12% hits; also: potency is read from the fitted curve at half-maximal effect; nearly all actives have a fitted effect of over 55% in size
Target sequence (P18054 whole entry, looked up): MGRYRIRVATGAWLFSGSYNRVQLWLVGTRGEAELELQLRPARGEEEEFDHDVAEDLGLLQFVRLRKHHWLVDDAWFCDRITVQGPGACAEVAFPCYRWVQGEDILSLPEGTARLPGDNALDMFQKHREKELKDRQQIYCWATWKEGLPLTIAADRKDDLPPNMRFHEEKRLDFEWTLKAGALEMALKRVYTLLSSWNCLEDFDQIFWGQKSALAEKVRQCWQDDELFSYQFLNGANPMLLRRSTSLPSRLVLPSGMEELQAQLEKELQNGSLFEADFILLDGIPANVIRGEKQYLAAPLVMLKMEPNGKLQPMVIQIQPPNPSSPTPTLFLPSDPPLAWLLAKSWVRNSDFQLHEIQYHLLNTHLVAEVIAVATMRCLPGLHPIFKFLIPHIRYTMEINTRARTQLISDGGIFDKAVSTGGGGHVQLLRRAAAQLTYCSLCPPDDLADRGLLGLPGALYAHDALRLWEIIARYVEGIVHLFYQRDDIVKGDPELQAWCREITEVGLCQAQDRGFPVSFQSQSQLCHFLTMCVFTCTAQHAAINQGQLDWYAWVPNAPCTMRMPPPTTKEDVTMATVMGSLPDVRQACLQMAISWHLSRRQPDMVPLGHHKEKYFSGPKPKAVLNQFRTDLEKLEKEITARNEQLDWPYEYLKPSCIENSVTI
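Hydroperoxide output read as Fe(III)-xylenol orange absorbance, 573-to-405 nm ratio, after 30 min reaction with 40 uM arachidonic acid. Enzyme: 150 nM purified human 12hLO, 15 min compound preincubation; 25 mM Hepes pH 7.0, room temperature.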
HPGD block – HPGD (human) dehydrogenase inhibition. AID 894. purified HPGD, NADH fluorescence kinetic, PGE2 substrate. 150,000 compounds, 4.3% hits. P15428. Potency, µM, inactives show at the highest dose activity change, negative = inhibition, usual class: inhibitors; active = well fitted inhibition curve with a large enough effect, not every such curve was filed as active; inconclusive = small, poorly fitted or top-dose-only effect, or another doubt; inactive = no such curve, though single readings can be large or run the other way; also: potency is read from the fitted curve at half-maximal effect
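NADH formation kinetics: reaction with 30 uM PGE2 and 1 mM NAD+ (final), 20 nM enzyme, Tris-HCl pH 8 with Tween 20, after 15 min compound preincubation at room temperature. Fluorescence change, last versus first of five reads.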
NPSR antag – antagonists of human neuropeptide S receptor cAMP signaling | 220,000 compounds, 1% hits | Potency, µM (top dose mostly 38.3 µM), inactives show top-dose activity change, negative = inhibition, actives largely listed as inhibitors | CHO-NPSR cells, cAMP TR-FRET, antagonist mode | AID 1461; also: potency is read from the fitted curve at half-maximal effect; nearly all actives have a fitted effect of over 50% in size
IMPase Li inh – cell-permeable IMPase inhibitors with lithium potentiation | 210,000 compounds, 0.35% hits | Potency, µM (doses to about 59.4 µM), for inactives: top-dose activity, negative = IMPase inhibition, usual class: inhibitors | AID 1457 | CHO-M1 cells, IP1 TR-FRET (IP-One), carbachol + lithium;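 also: IP1 builds up when IMPase is blocked and the TR-FRET signal falls; potency is read from the fitted curve at half-maximal effect; plate controls were basal vehicle for no effect and high inhibitor control for full effect; nearly all actives have a fitted effect of over 50% in size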
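CHO cells stably expressing M1 receptor (2000/well) were cultured 16–30 h, then exposed to compounds with a small lithium addition for 30 min at 37C. IP1 was measured by TR-FRET competition; AC50 from Hill fits.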
* = called active by the depositor; u = inconclusive; x = not tested or not shown; ! = not confirmed by another sample; [ ] = dose if it differs, or a comment. Shown are actives, neighbours in structure and some others; about 8.9% of the full set was active somewhere. Unless noted, calls follow the shape of the dose curve; as a rule, active = well fitted curve in the direction sought with a large enough effect; inconclusive = small, poorly fitted or top-dose-only effect, or another doubt; inactive = no such curve, though single readings can be large; an effect the other way counts as inactive or inconclusive. Unless noted, % is scaled to controls: 0 for no effect and ±100 for the full control effect.

SMILES | ALDH1A1 inh | IMPase inh | 12-hLO inh | HPGD block | NPSR antag | IMPase Li inh
CC(C)C(OC(=O)c1cccs1)C(=O)NCc1cccs1 (stereo unspecified) | u | 2 | -2% | -28% | -10%[7.67 µM] | 25µM*
CCOC(=O)c1c(/N=C/C2=C(O)CCCC2=O)sc2c1CCCC2 | x | x | x | x | -5% | x
CC1(C)NC(=O)N(CCCCOc2ccc3ccccc3c2Cl)C1=O | 18µM* | -1 | 7% | -28% | -12%[46.1 µM] | 32%[38.3 µM]
O=C(CSc1nnc(-c2ccc(Cl)cc2)n1-c1ccc(Cl)cc1)N/N=C/c1ccco1 | u | -3 | 1% | -18% | 0% | 7%
COC(=O)CNC(=O)C1(C)C=CC2(CCCCC2)N1C(=O)OC (stereo unspecified) | 3% | x | -1% | -18% | x | -11%
Cc1c(O)ccc(C(=O)COc2ccc(F)cc2)c1O | 18µM* | 6 | -14% | x | -26%[46.1 µM] | x
Cc1ccc(C(=O)C(NC(=O)c2ccco2)N2CCOCC2)cc1 (stereo unspecified) | 28µM* | 14 | 1% | -17% | 5%[46.1 µM] | 2%[38.3 µM]
COc1ccccc1N1CSC2=C(C#N)C(c3ccc(SC)cc3)CC(=O)N2C1 (stereo unspecified) | 8.9µM* | 1 | u | 8.9µM* | -8%[46.1 µM] | -15%[38.3 µM]
O=C(c1cnc2ccccn2c1=O)N1CCCc2ccccc21 | 8.9µM* | 2 | -2% | -9% | -27%[46.1 µM] | -5%[38.3 µM]
COC(=O)C(C)c1ccc(C(=O)c2cccs2)cc1 (stereo unspecified) | -2% | x | -4% | 14µM* | x | 23%
CCCCC1=CC2=CC(=O)C(C)(OC(=O)CC)C(=O)C2=CN1CC(C)C (stereo unspecified) | 5%[13.5 µM] | x | 3%[11.4 µM] | -4% | 2% | 3%
O=c1c(CCc2ccccc2)nc2cnc(Nc3ccccc3)nc2n1C[C@H]1CCCO1 | u | x | x | x | x | 7%
COC(=O)[C@@H]1C[C@@]2(O)[C@H](O)[C@H](O)[C@H](O)C[C@H]2N1Cc1ccc(N2CCN(C)CC2)cc1 | 22µM* | x | -1% | -17% | x | -5%
COc1ccc(C=NCC2OCCc3ccccc32)cc1OC (stereo unspecified) | u | x | 14% | -7% | 7% | 2%
CCCOC(=S)N/C(=N\S(=O)(=O)c1ccccc1)c1ccccc1 | 14µM* | -3 | 1% | 28µM* | -8%[46.1 µM] | 6%[38.3 µM]
COC(=O)C(CC(C)C)NC(=O)C(N)Cc1ccccc1 (stereo unspecified) | 10% | 0 | -1% | -2% | 12%[46.1 µM] | 9%[38.3 µM]
O=C(COC(=O)Cn1cnc2ccccc21)Nc1ccc2c(c1)C(=O)c1ccccc1C2=O | 0.63µM* | x | -4% | -26% | 10% | -13%
Cc1ccc(-c2csc(C3=C(O)CN(NC(=O)c4ccc([N+](=O)[O-])cc4)C3=N)n2)cc1 | u | x | x | x | 11% | -5%
CC(=NCc1ccncc1)C1=C(O)c2ccccc2C1=O | u | 2 | -9% | -17% | -12%[46.1 µM] | 45%[38.3 µM]
COc1ccc(/C=C2\CCCC(C(=O)C(F)(F)F)=C2O)cc1OC | 0.13µM* | x | x | x | -25% | -9%
Cc1nc2ccc(S(=O)(=O)NC(C(=O)N3CCCC3)C(C)C)cc2s1 (stereo unspecified) | 8% | 2 | 1% | -6% | 2%[46.1 µM] | 1%
COC(=O)c1ccc2c(c1)S(=O)(=O)NC(=NCc1ccco1)S2 | -13% | 5 | -2% | 14µM* | -2%[46.1 µM] | -18%[38.3 µM]
CN(C)CCCN(C(=O)c1cccs1)c1nc(-c2ccccc2)cs1 | -1% | 13 | 8% | -3% | 2%[46.1 µM] | 51%[38.3 µM]
COC(=O)c1c(C)c2c(c(C)c1O)OC(=O)c1c(C)c(Cl)c(O)c(Cl)c1O2 | 8% | x | -13% | 7.1µM*! | x | -1%
c1ccc2c(c1)OCC(c1csc3ncnc(N4CCCC4)c13)O2 (stereo unspecified) | 9% | 12 | -8% | -8% | u | 39%[38.3 µM]
SMILES | ALDH1A1 inh | IMPase inh | 12-hLO inh | HPGD block | NPSR antag | IMPase Li inh
O=C(/C=C/c1ccco1)Nc1cccnc1Cl | x | x | x | x | 14%[7.67 µM] | x
COc1cc2c(C)nc3c(c(C)nn3-c3ccccc3)c2cc1OC | u | x | x | x | -30% | 11µM*
S=c1[nH]c2cc3ccccc3cc2[nH]1 | x | x | x | x | -11% | x
O=C(CN1C(=O)CCC1=O)NCC12CC3CC(CC(C3)C1)C2 | 1.1µM* | u | -5% | -5% | -20%[46.1 µM] | -20%[38.3 µM]
COC(=O)c1ccc2nc(NC(=O)COC(=O)CSc3nc(C)cc(C)n3)sc2c1 | 4% | x | -1% | -18% | 2% | -7%
Cc1nn(-c2ccccc2)c(C)c1C(=O)Nc1ccc(N2CCOCC2)cc1 | -5% | x | x | x | 7% | 7%
Cc1cc(C=C2C(=O)CCCC2=O)c(C)n1-c1ccccc1 | u | 13 | -3% | -8% | 7% | 0%
COCCNC(=O)c1cc2nc(-c3ccccc3)cc(C)n2n1 | u | x | x | x | 20% | 2%
c1ccc(CCNc2ncnc3scc(C4COc5ccccc5O4)c23)cc1 (stereo unspecified) | 0.056µM* | 13 | -3% | -16% | u | 56%[38.3 µM]
Nc1ccc(S(=O)(=O)NC2=NCCCCC2)cc1N | -8% | x | x | x | 6% | 3%
Cc1ccc(NC(=O)N2CCc3ccccc32)cc1 | 0% | -4 | 14% | -9% | -15%[46.1 µM] | -3%
O=C1/C(=C/c2cccnc2)Oc2cc(OS(=O)(=O)c3ccc(Cl)cc3)ccc21 | 1.6µM* | -6 | -4% | -23% | -11%[46.1 µM] | 7%[38.3 µM]
CN(C)c1ccc(/C=C/c2ccc3ccccc3n2)cc1 | x | x | x | x | 6%[7.67 µM] | x
Cc1cc(C)c2[nH]c(=O)c(CN(Cc3ccc4c(c3)OCO4)Cc3nnnn3C3CCCC3)cc2c1 | u | 6 | 1% | -26% | u | 40%[38.3 µM]
CCOc1ccc(N(CC(=O)Nc2ccc(OC)cc2)S(=O)(=O)c2c(C)[nH]c(=O)[nH]c2=O)cc1 | -11% | x | x | x | 0% | 1%
O=[N+]([O-])c1ccc(N/N=C/c2cn(Cc3ccc(F)cc3)c3ccccc23)nc1 | 18µM* | 0 | -1% | -21% | -25%[46.1 µM] | 41%
Cc1onc(-c2c(F)cccc2Cl)c1C(=O)NC(=S)NC1CCSC1=O (stereo unspecified) | 10µM* | x | 2% | u | -13% | 13%
N#CC1=C2N=C(N)c3c(sc4c3CCCCC4)N2C2=C(C(=O)CCC2)C1c1ccccc1 (stereo unspecified) | 5µM* | 0 | -15% | -10% | -30%[46.1 µM] | -25%[38.3 µM]
CC(=O)c1ccc(NCCC(=O)c2ccccc2)cc1 | 6.3µM* | x | x | x | 5% | -1%
CCN(CC)S(=O)(=O)c1ccc(N2CCOCC2)c(NS(=O)(=O)c2cc(C(C)(C)C)ccc2C)c1 | 14µM* | x | -2% | -15% | -37% | 7%
O=C(/C=C/c1ccc2c(c1)OCO2)NCCSCc1ccc(Cl)cc1 | -17% | 5 | -9% | -21% | -18%[46.1 µM] | 15%[38.3 µM]
